Structures are written as SMILES. The whole screen tested about 320,000 compounds, of which about 1,300 (0.41%) were called active. About 3% were inconclusive and are not listed. No rule for the calls is given here. Only a sample is shown. Potency and affinity values are given separately.

The assay is described as follows: growth inhibition of non-replicating M. tuberculosis (AID 488890).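 Also: plate controls were DMSO cells for no effect and high antibiotic wells for full effect.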 The note with it: Mycobacterium tuberculosis non-replicating, at 25 µM, stronger effect = higher value.
One may read the inhibition as the change of the read-out against control, counted positive when it falls. Take `COc1cccc(-c2cccc(NC(=O)C3CCN(Cc4cccc(C)n4)CC3)c2)c1`: the inhibition was 5.93%.
Then `CCc1ccc(NC(=S)N2CCN(C)CC2)cc1`, with -4.9%.
Then `COc1ccc([N+](=O)[O-])cc1NC(=O)CCCOc1ccccc1`, with 12.4%; and `Cc1ccc(C(=O)Nc2ccc(Oc3cccc(C(F)(F)F)c3)nc2)cc1`, with -15.4%.
Consider `COc1cc(-c2nnc(NC(=O)c3ccco3)o2)cc(OC)c1OC`, for which the inhibition turned out to be 12.9%.
Under `Cc1ccc(-c2nnc(-c3ccc(NC(=O)c4ccco4)cc3)o2)cc1` stands -12.3%; under `COc1ccc(CN2C(=O)c3ccccc3C2OC)cc1` (configuration not stated), 43.5%; under `O=C(NCc1ccccc1)c1nc(-c2cccs2)no1`, 15.8%.
Turning to `COc1ccc(CCNC(=O)c2nc(-c3cccs3)no2)cc1OC`, the inhibition came to 62.8%.
Under `CC(=O)c1ccccc1Oc1cc(NN2CCCCC2)c([N+](=O)[O-])cc1[N+](=O)[O-]` stands 30.5%; under `Cc1ccc(S(=O)(=O)N2CCCC2C(=O)NC2CCCCC2)cc1` (configuration not stated), 13.2%; under `Nc1ccc2oc3ccccc3c2c1`, 68.5%.
Then `Nc1ccc(C#Cc2ccc3c(=O)c4ccccc4oc3c2)cc1`, with 11.2%; and `Cc1sc(NC(=O)c2oc3ccccc3c2C)c(C#N)c1C`, with 0.16%; and `NS(=O)(=O)c1ccc(CCNCc2cc(Br)ccc2OCc2ccccc2)cc1`, with 36%.
Consider `CCOc1ccc(N(C(=O)c2ccc(S(=O)(=O)N3CCCC3)cc2)C2C=CS(=O)(=O)C2)cc1` (configuration not stated), for which the inhibition was 2.41%.
Under `CCN(CCn1cccn1)Cc1cn[nH]c1-c1ccc(-c2ccccc2)cc1` stands 23%; under `CCCC(=O)NC1C2CC3CC(C2)CC1C3` (configuration not stated), 66.5%.
As to `O=C(CNCc1ccccc1)NC1C2CC3CC(C2)CC1C3` (configuration not stated), the inhibition was found to be 7.24%.
On to `Cc1ccc(S(=O)(=O)N2CCC(C(=O)NC3CC(C)(C)NC(C)(C)C3)CC2)cc1`, for which the inhibition is -9.46%.
As for `O=C(CC1SC(N2CCCCC2)=NC1=O)Nc1cccc(C(=O)O)c1` (configuration not stated), the inhibition was -10.1%.
`COC(=O)CCSc1cc(NCCOC(C)=O)c([N+](=O)[O-])c2nonc12`: the inhibition stood at 72.4%.
Under `O=[N+]([O-])c1c(NCCCO)cc(SCc2ccco2)c2nonc12` stands 70.1%; under `CCCSc1cc(NCCOC(C)=O)c([N+](=O)[O-])c2nonc12`, 74.5%; under `CC(=O)OCCCNc1cc(Sc2nc3ccccc3s2)c2nonc2c1[N+](=O)[O-]`, 7.19%.
For the compound `CC(=O)OCCNc1cc(SC(C)C)c2nonc2c1[N+](=O)[O-]`, the inhibition turned out to be 65.7%.
Regarding `Cn1ccnc1Sc1cc(NCCCO)c([N+](=O)[O-])c2nonc12`, the inhibition was found to be 77.2%.
Turning to `Cc1cc2c(C)c(C)c(=O)[nH]c2cc1N`, the inhibition stood at 6.16%.
For `Cc1occc1C(=O)NNC(=O)NC12CC3CC(CC(C3)C1)C2`, the inhibition worked out at 1.27%.
Under `O=C(NCc1ccccn1)c1cccc(S(=O)(=O)N2CCCCC2)c1` stands -1.8%; under `COc1ccc(C(=O)NNC(=O)CCC(=O)NNC(=O)c2ccc(OC)cc2)cc1`, 8.31%; under `CCNc1nc(NCC)n2c(SCc3nc4ccccc4c(=O)[nH]3)nnc2n1`, 48.6%.
Under `Cn1c(=O)c(Oc2cc(Cl)cc(Cl)c2)nc2ccccc21` stands 5.56%.
As to `Cc1ccc(N)cc1NC(=O)CN1CCOCC1`, the inhibition was found to be 6.66%.
On to `CCOCCCNC(=O)C1CC(=O)N(C2CCCC2)C1` (configuration not stated), for which the inhibition was -5.49%.
Then `CSc1ncccc1C(=O)OCC(=O)N1CCCC1`, with 39.6%; and `COc1cccc(C(=O)COC(=O)c2ccc(NC(C)=O)cc2)c1`, with 61.7%; and `CCN(CC)S(=O)(=O)c1cc(C(=O)N=c2sccn2C)ccc1OC`, with 20.4%.
As to `OCCN1CCN(Cc2cc(Cl)c3cccnc3c2O)CC1`, the inhibition was found to be 66%.
Then `O=C(Oc1c(Cl)cc(Cl)c2cccnc12)N1CCOCC1`, with 2.11%; and `CCOC(=O)N1CCN(Cc2ccc(O)c3ncccc23)CC1`, with 56.8%; and `CCOC(=O)N1CCN(Cc2ccccc2Cl)CC1`, with 10.7%.
Under `O=[N+]([O-])c1cc(CN2CCCC2)c2cccnc2c1O` stands -4.52%; under `CN1CCN(Cc2cc(Cl)c3cccnc3c2OC(=O)c2cccs2)CC1`, 51%; under `COCCCNC(=O)c1ccc2c(c1)ncn2-c1ccc(C)cc1C`, 5.06%.
Turning to `Cc1ccc(NC(=O)CN2C(=O)NC3(CCCC3)C2=O)nc1`, the inhibition was -25.1%.
Turning to `COc1ccccc1OCC(=O)/C=C1/N(C)c2ccccc2C1(C)C`, the inhibition worked out at 17.5%.
Then `NS(=O)(=O)c1ccc(CCNC(=O)C2COc3ccccc3O2)cc1` (configuration not stated), with 7.64%; and `COc1ccc(CCN2C(=O)CC(N3CCN(S(=O)(=O)c4ccccc4)CC3)C2=O)cc1OC` (configuration not stated), with 13.8%; and `CCC(C)[C@H](NC(=O)c1cc2cc(Cl)ccc2n1C)C(=O)N1CCC(C(=O)O)CC1` (some centres not stated), with 0.12%.
Then `COc1cccc(CNC(=O)CN2CCC(c3nc4ccc(C)cc4[nH]3)CC2)c1`, with 6.15%; and `FC(F)(F)c1cccc(CON=C2CCN(c3ncc(C(F)(F)F)cc3Cl)CC2)c1`, with -8.15%; and `O=C(Nc1cc(Cl)ccc1Cl)c1ccco1`, with -1.55%.
Then `O=C(Nc1cc(Cl)ccc1Cl)c1ccc(OC(=O)c2ccco2)cc1`, with 49.5%; and `CN(Cc1ccc2c(c1)OCCO2)C(=O)CSc1ncnc2sccc12`, with 25.8%.
With `CCCc1cc(=O)[nH]c(SCC(=O)c2cc(C)n(CC(F)(F)F)c2C)n1`, the inhibition came out at 6.27%.
For the compound `COc1cccc(-n2ccnc2SCC(=O)Nc2ccccc2)c1`, the inhibition turned out to be 2.78%.
`O=C(N/N=C/c1c[nH]c2ccccc12)C1COc2ccccc2O1` (configuration not stated): the inhibition was found to be 26.6%.
For `O=C(N/N=C/c1cccc([N+](=O)[O-])c1)C1COc2ccccc2O1` (configuration not stated), the inhibition was 29.6%.
For `O=C(N/N=C\c1ccc(-c2ccc([N+](=O)[O-])cc2)o1)C1COc2ccccc2O1` (configuration not stated), the inhibition came out at 42.2%.
On to `Cn1cccc1/C=N\NC(=O)C1COc2ccc(C(C)(C)C)cc2O1` (configuration not stated), for which the inhibition came out at 78.1%.
With `C/C(=N\NC(=O)C1COc2ccccc2O1)c1ccc(Cl)s1` (configuration not stated), the inhibition worked out at 76%.
Then `CC(C)(C)c1ccc2c(c1)OC(C(=O)N/N=C\c1ccncc1)CO2` (configuration not stated), with 10.4%.
Then `CC(C)(C)c1ccc2c(c1)OC(C(=O)N/N=C/c1ccc([N+](=O)[O-])o1)CO2` (configuration not stated), with 77.1%; and `O=C(N/N=C\c1ccc(O)c([N+](=O)[O-])c1)C1COc2ccccc2O1` (configuration not stated), with 57%.
As for `CC(C)CNS(=O)(=O)c1ccccc1C(=O)N1CCCCC1`, the inhibition is 8.8%.
`C/C(=C\c1ccccc1)C(=O)N1CCN(c2cccc(C(F)(F)F)c2)CC1`: the inhibition came out at 22.2%.
Then `COc1ccc(N2CC(C)Cn3c2nc2c3c(=O)n(Cc3ccc(C)cc3)c(=O)n2C)c(OC)c1` (configuration not stated), with 17.9%.
Then `CCc1ccc(C(=O)NNC(=O)c2ccc3c(=O)n4c(nc3c2)CCC4)cc1`, with -9.87%.
As to `Cc1cc(OC(C)C(=O)Nc2ccccc2C(=O)N2CCCC2)ccc1Cl` (configuration not stated), the inhibition was determined as 4.49%.
Then `O=C(/C=C/c1ccccc1)NCCc1ccccc1`, with 1.5%; and `COc1ccc(N2CC(C(=O)OCC(=O)Nc3cccc(C)c3C)CC2=O)cc1` (configuration not stated), with -1.13%.
In the case of `Cn1c(N)c(C(=O)CNC2CCCCC2)c(=O)n(C)c1=O`, the inhibition is -15.1%.
Then `CCOC(=O)CNC(=O)CSc1nnc(C)c(=O)[nH]1`, with -4.04%; and `Cc1cc(C)c(S(=O)(=O)c2ccccc2C)c(OCCN(C)C)n1`, with 6.46%; and `CN(C)c1ccc(/C=N/NC(=O)C2COc3ccccc3O2)o1` (configuration not stated), with 1.59%.
Under `O=C(N/N=C/c1ccco1)C1COc2ccccc2O1` (configuration not stated) stands 4.17%; under `CCCN1CCN(c2ccc([N+](=O)[O-])cc2C#N)CC1`, 2.83%.
Consider `CC1CC(=O)C(C2c3ccccc3CCN2C(=O)CCl)C(=O)C1` (configuration not stated), for which the inhibition was found to be 14.6%.
Under `CN1CCCC(OC(=O)c2ccccc2Br)C1` (configuration not stated) stands -1.81%; under `CCN1C(=O)CC(N2CCC(C(=O)N3CCCCCC3)CC2)C1=O` (configuration not stated), 77%.
For the compound `O=C1CC(N2CCN(c3ccccc3O)CC2)C(=O)N1Cc1ccccc1` (configuration not stated), the inhibition came out at 72%.
Under `O=C(CC1C(=O)NCCN1Cc1cccc(Oc2ccccc2)c1)NCCc1ccncc1` (configuration not stated) stands 12.8%.
Under `Cc1cccc(NC(=O)c2c(O)c3ccccc3n(C)c2=O)c1` stands 13.4%; under `COc1ccc(C(=O)OCC(=O)NC(=O)NC(C)C)cc1OC`, -0.28%.
Then `Cc1ccc(C(C)NC(=O)C2CCCO2)cc1C` (configuration not stated), with 16.5%.
Turning to `CC(NC(=O)C1CCCO1)c1ccccc1` (configuration not stated), the inhibition is 17.7%.
Take `COc1cc2ccccc2cc1C(=O)N1CCCCC1`: the inhibition stood at 12%.
Turning to `COC(=O)C1=C(C)N(Cc2ccccc2)C(=NCc2ccc(OC)cc2)N[C@H]1c1cccc(F)c1`, the inhibition was determined as 79.1%.
Then `COC(=O)C1=C(C)N(Cc2ccccc2)C(=NCc2cc(OC)c(OC)c(OC)c2)N[C@H]1c1cccc(F)c1`, with 65.1%; and `C=CCn1c(O)c(/C=N/NC(=O)c2ccncc2)c(=O)[nH]c1=O`, with 58%.
Then `COc1ccccc1C(=O)CC(=O)c1ccccc1`, with 52.4%; and `Nc1c(-c2cccc([N+](=O)[O-])c2)nc2ccccn12`, with 6.84%; and `O=c1c2ccccc2nc2ccccn12`, with -2.46%.
In the case of `Cc1nc2ccccc2c(=O)n1-c1cc([N+](=O)[O-])cc([N+](=O)[O-])c1`, the inhibition came to 19.9%.
Regarding `O=[N+]([O-])c1cnc2ccccc2c1`, the inhibition is -10.7%.
`CCCOc1ccc(-c2nc(C#N)c(N3CCN(C)CC3)o2)cc1`: the inhibition worked out at 30.2%.
Under `CCOc1ccc(CCNC(=O)COC(=O)CCC(=O)c2cccs2)cc1OCC` stands 11.4%; under `Cc1ccc(/C(=N\S(=O)(=O)c2ccc(Br)cc2)Nc2ccccc2C)cc1`, -11%; under `COc1ccc(NC(=O)CSCC(=O)NC2(C)CCS(=O)(=O)C2)cc1` (configuration not stated), -8.31%.
`CCn1ccnc1[C@@H]1C[C@H]2CN(Cc3ccccc3OC)C(=O)[C@]23CCCN13`: the inhibition is 29.3%.
As to `CCN(Cc1ccncc1)C(=S)Nc1ccccc1`, the inhibition is -19.8%.
`COc1cc(C=O)c(Cl)cc1OCC(N)=O`: the inhibition is -0.64%.
Under `CCOC(=O)C(C)Oc1ccsc1C(=O)OC` (configuration not stated) stands 53.8%.
Then `O=C(Nc1ccccc1N1CCCC1)c1cccnc1Cl`, with 7.22%; and `Cc1ccc(NC(=S)N2CCN(S(=O)(=O)c3ccccc3)CC2)cc1`, with -12.6%; and `O=C(COc1ccc(F)cc1)N1CCCc2ccccc21`, with 74.6%.
On to `Cc1ccc(OCC(=O)N2CCc3ccccc32)cc1`, for which the inhibition is 43%.
Then `CC(=O)NC(Cc1c[nH]c2ccccc12)C(=O)OCC(=O)Nc1cc(C)on1` (configuration not stated), with -1.64%; and `O=C(O)c1ccc(Sc2nnnn2-c2ccccc2)c([N+](=O)[O-])c1`, with 29.1%; and `Cn1nnnc1Sc1ccc(C(=O)O)cc1[N+](=O)[O-]`, with -12.4%.
Then `O=C(c1cc2n(n1)C(C(F)(F)F)CC(c1ccco1)N2)N1CCN(c2ccccn2)CC1` (configuration not stated), with 8.02%.
